In PMC10668032, “Altered binding affinity of SIX1-Q177R correlates with enhanced WNT5A and WNT pathway effector expression in Wilms tumor”:
The full ranking holds about 33,000 sequences; the median of “e-score” is about -0.053, and the highest 2% start at about 0.38. The sample holds the highest values, similar sequences and a random draw of the others, so the mix is not that of the screen.

Each sequence was assayed against T1, SIX1 homeodomain (reference allele) (human, UniProt Q15475 108-198) (assay: universal protein binding microarray; Universal all-10-mer PBM (8x60K, AMADID 030236), 300 nM GST-tagged protein, Alexa Fluor 488 anti-GST; buffer, salt, pH and temperature not stated (as in Berger); high values mean tight binding). Settings: protein: ivt; tags: N-terminal GST; dsDNA, one strand shown.
T1 sequence: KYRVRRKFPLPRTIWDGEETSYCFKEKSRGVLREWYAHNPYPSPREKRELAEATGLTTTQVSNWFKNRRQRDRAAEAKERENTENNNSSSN
How it was run: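 After in vitro transcription/translation, GST-tagged homeodomains were quantified against a recombinant GST standard curve by anti-GST western blot. They were then placed in duplicate at 300 nM final concentration on universal 'all 10-mer' protein binding microarrays of 8×60K format.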

Row | Sequence | binding signal [E-score]
1 | CCAGATAA | 0.234 ± 0.0252
2 | ATGTATAC | 0.325 ± 0.0321
3 | ATCGCTCA | 0.192 ± 0.00955
4 | ATACGATA | 0.419 ± 0.0297
5 | GGGGGATA | 0.4424 ± 0.00147
6 | CCATCTAC | 0.161 ± 0.00787
7 | CGGATATA | 0.422 ± 0.00574
8 | ATCAGTCA | 0.2227 ± 0.00177
9 | GATATGGC | 0.418 ± 0.0102
10 | GGATAGTA | 0.332 ± 0.00348
11 | ATCACTTG | 0.29 ± 0.0319
12 | TATATCGA | 0.387 ± 0.0436
13 | CCCACTGA | 0.191 ± 0.0775
14 | GGATCGGA | 0.38 ± 0.0357
15 | CCCGTCTA | 0.159 ± 0.00699
16 | CCGTATCA | 0.486 ± 0.00556
17 | GGTGTCCA | 0.314 ± 0.0555
18 | GTGATCAC | 0.306 ± 0.0127
19 | AAGTATCG | 0.369 ± 0.0877
20 | ATAGTCTC | 0.151 ± 0.0259
21 | TACTGCTA | 0.189 ± 0.0325
22 | ACTCATAT | 0.25 ± 0.0849
23 | TCTCATAA | 0.161 ± 0.0418
24 | ACATATAC | 0.244 ± 0.0208

Row | Sequence | binding signal [E-score]
25 | ATACCAGG | 0.3772 ± 0.00332
26 | ATACCTGC | 0.342 ± 0.0303
27 | TACTCACA | 0.165 ± 0.0208
28 | ATCATACG | 0.269 ± 0.0223
29 | CCGGATTA | 0.351 ± 0.0231
30 | GCGACACC | 0.412 ± 0.0314
31 | CAGTATTA | 0.295 ± 0.0164
32 | CCATAGGG | 0.162 ± 0.116
33 | ATCTCTCA | 0.252 ± 0.0252
34 | GAGACGGA | 0.272 ± 0.0111
35 | GATACAGC | 0.395 ± 0.00544
36 | CGATCCAC | 0.375 ± 0.0695
37 | GATATGAA | 0.259 ± 0.0356
38 | ATCGGGTC | 0.285 ± 0.0351
39 | GACACCAC | 0.439 ± 0.0198
40 | AAACCCGG | 0.163 ± 0.0401
41 | ACTAGCCG | 0.183 ± 0.0569
42 | GGTCTCAC | 0.203 ± 0.0591
43 | ATATCACC | 0.463 ± 0.0204
44 | CTAAGATA | 0.241 ± 0.105
45 | TACCGCGA | 0.25 ± 0.0197
46 | CTGTATCA | 0.418 ± 0.0231
47 | CACCCCAC | 0.263 ± 0.128
48 | CCCGGAGA | 0.169 ± 0.0421

Row | Sequence | binding signal [E-score]
49 | AGTCTGAT | 0.19 ± 0.0144
50 | GGATTAGA | 0.165 ± 0.00327
51 | AATTATAC | 0.165 ± 0.066
52 | ATACGCAC | 0.254 ± 0.00836
53 | ATACCTTA | 0.385 ± 0.0525
54 | AACTATCC | 0.281 ± 0.0413
55 | GCCTATAA | 0.161 ± 0.0675
56 | GATCAGTA | 0.347 ± 0.00373
57 | GATAAGGA | 0.183 ± 0.0109
58 | ATACAGGG | 0.295 ± 0.0454
59 | GTAATCTA | 0.15 ± 0.0468
60 | CAGATATA | 0.263 ± 0.0342
61 | CCGTAATC | 0.169 ± 0.00918
62 | GAACAATA | 0.2 ± 0.0128
63 | TATCAGGA | 0.397 ± 0.00041
64 | CCTGGATC | 0.251 ± 0.0575
65 | ACTGATAC | 0.465 ± 0.00916
66 | GAGGATCC | 0.366 ± 0.0159
67 | GATCACGA | 0.273 ± 0.0518
68 | TACCAATA | 0.204 ± 0.0104
69 | AACATATC | 0.378 ± 0.0821
70 | ACATATGA | 0.166 ± 0.0311
71 | CGGTGTGA | 0.204 ± 0.0905
72 | AGCTATCA | 0.313 ± 0.116

Row | Sequence | binding signal [E-score]
73 | CCTAGATC | 0.228 ± 0.0313
74 | ATCACTAC | 0.287 ± 0.0143
75 | ATGGTGTC | 0.435 ± 0.0115
76 | GATGCGGA | 0.199 ± 0.0357
77 | GTATATCA | 0.429 ± 0.0166
78 | CCGGTAGA | 0.151 ± 0.0265
79 | CCGCCATA | 0.209 ± 0.0131
80 | CGATATCG | 0.439 ± 0.0105
81 | GACACTGA | 0.161 ± 0.0506
82 | AGATCTGC | 0.204 ± 0.0418
83 | CTATCCCC | 0.321 ± 0.0256
84 | ATCATGTG | 0.328 ± 0.0175
85 | GGATCGCC | 0.342 ± 0.0494
86 | GGATATTA | 0.355 ± 0.0417
87 | CCCGTGTA | 0.171 ± 0.0224
88 | GCTATACC | 0.284 ± 0.0448
89 | CCTATCTA | 0.178 ± 0.0299
90 | ATATGGCG | 0.223 ± 0.0647
91 | AGCTATCG | 0.284 ± 0.0882
92 | ATCATGGC | 0.209 ± 0.00482
93 | AGATCTCA | 0.262 ± 0.0503
94 | GACCCCGA | 0.162 ± 0.0961
